According to PubChem BioAssay:
The source made the active and inactive calls. Unless noted, the rule behind the calls is not given here.

How the values were obtained:
[1] = HepG2 liver cancer cell viability effects, profiling panel, resazurin fluorescence, 24 h, PK04 Diversity Set (AID 1172); details: higher = more signal
[2] = basal S. cerevisiae growth modulation, no modifier, primary screen, OD600, strain BY4716, 24 h, basal condition (AID 1173); details: OD600, 24 h, higher = more signal, called active from +8 up or from −8 down
[3] = MM1S myeloma cell viability, profiling panel, resazurin fluorescence, basal, 24 h, PK04 Diversity Set (AID 1174); details: higher = more signal, called active from +8 up or from −8 down;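 note: MM1S multiple myeloma cell line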
[4] = target: Dihydroorotate dehydrogenase (quinone), mitochondrial (Plasmodium falciparum (isolate 3D7)) (UniProt Q08210); assay: PfDHODH enzyme inhibitors, primary screen, biochemical, C-terminal His tag, absorbance 600 nm (AID 1175); details: DCIP absorbance 600 nm, higher = more signal, called active from +8 up or from −8 down;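 note: recombinant parasite enzyme with a five histidine tag at its C terminus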
Chain of Dihydroorotate dehydrogenase (quinone), mitochondrial (Plasmodium falciparum (isolate 3D7)) (Q08210 whole entry, looked up): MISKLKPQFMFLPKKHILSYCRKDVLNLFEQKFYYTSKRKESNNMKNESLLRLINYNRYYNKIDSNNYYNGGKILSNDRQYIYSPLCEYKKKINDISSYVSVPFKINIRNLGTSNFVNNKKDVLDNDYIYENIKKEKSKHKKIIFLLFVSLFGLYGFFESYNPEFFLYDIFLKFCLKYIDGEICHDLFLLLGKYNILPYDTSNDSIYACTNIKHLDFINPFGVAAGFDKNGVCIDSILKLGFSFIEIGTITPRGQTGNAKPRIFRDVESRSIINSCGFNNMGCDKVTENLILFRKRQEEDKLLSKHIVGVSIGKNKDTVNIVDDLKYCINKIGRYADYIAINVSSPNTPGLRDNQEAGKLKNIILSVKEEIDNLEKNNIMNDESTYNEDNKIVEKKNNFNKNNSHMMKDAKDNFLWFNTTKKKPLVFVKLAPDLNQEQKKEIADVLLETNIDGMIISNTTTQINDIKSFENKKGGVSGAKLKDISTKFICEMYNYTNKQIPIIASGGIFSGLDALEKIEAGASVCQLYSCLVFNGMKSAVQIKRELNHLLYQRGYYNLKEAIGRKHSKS

[5] = P. aeruginosa biofilm formation inhibitors, primary screen, strain PAO1, LB-PBS medium, absorbance 600 nm (AID 1176); details: P. aeruginosa PAO1 growth/biofilm, A600, 12 h; higher = more signal
[6] = S. cerevisiae RM11-1a growth modifiers, primary screen, strain RM11-1a, OD600, basal, 24 h (AID 1177); details: OD600, 24 h, higher = more signal, called active from +8 up or from −8 down;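 note: cultures grown under basal conditions with no added stressor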
[7] = E. coli acrAB mutant growth effects, primary screen, E. coli filamentation inducers, strain DRC39, OD650, 24 h (AID 1178); details: higher = more signal, called active from +8 up or from −8 down;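 note: growth measured as culture turbidity by optical density at 650 nm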
[8] = E. coli acrAB mutant growth effects, primary screen, E. coli filamentation inducers, strain DRC39, OD650, 48 h (AID 1179);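 note: screen aims at cell division blockers that make cells filament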; details: E. coli DRC39 delta-acrAB growth, higher = more signal, called active from +8 up or from −8 down
[9] = RPMI8226 myeloma cell viability, profiling panel, resazurin fluorescence, basal, 24 h, PK04 Diversity Set (AID 1180); details: higher = more signal;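 note: RPMI8826 multiple myeloma cell line at 5000 cells per well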
[10] = target: E3 ubiquitin-protein ligase XIAP (Homo sapiens) (UniProt P98170); assay: XIAP binders, primary screen, biophysical, small-molecule microarray, fluorescence 635 nm (AID 1181); details: small-molecule microarray binding, higher = more signal;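 note: score merges 667 nm emission and signal to noise over triplicate slides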
Chain of E3 ubiquitin-protein ligase XIAP (Homo sapiens) (P98170 whole entry, looked up): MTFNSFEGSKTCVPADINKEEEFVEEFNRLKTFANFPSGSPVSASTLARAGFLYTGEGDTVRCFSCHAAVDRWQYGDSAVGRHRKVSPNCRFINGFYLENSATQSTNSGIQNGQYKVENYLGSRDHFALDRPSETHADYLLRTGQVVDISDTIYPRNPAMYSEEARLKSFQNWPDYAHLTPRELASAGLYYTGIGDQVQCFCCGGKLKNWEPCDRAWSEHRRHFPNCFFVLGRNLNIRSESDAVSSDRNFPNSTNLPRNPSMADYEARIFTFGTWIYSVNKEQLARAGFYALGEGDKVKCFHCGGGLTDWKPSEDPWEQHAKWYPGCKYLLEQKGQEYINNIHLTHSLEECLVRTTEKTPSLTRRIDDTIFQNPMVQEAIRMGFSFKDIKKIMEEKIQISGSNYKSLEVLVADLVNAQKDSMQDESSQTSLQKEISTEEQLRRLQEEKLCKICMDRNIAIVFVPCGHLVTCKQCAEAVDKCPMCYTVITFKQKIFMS

[11] = test system: XIP peptide (Xip251-270) binding; assay: small-molecule binders of XIP peptide, primary screen, biochemical, small-molecule microarray, fluorescence 635/667 nm, 0.1 µg/mL protein (AID 1182); details: fluorescent protein binding, 635 nm, higher = more signal, called active from +8 up or from −8 down
[12] = test system: XIP peptide (Xip251-270); assay: small-molecule binders of XIP peptide, primary screen, biochemical, small-molecule microarray, fluorescence 635/667 nm, 0.5 µg/mL protein (AID 1183); details: small-molecule microarray binding, fluorescence 635 nm; higher = more signal
[13] = Plasmodium falciparum growth inhibition, primary screen, strain 3D7, DAPI fluorescence, 100 nL (AID 1184);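 note: parasites grown inside human red blood cells in medium with human serum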; details: P. falciparum 3D7 growth, 3 d, higher = more signal
[14] = target: Homeobox protein Hox-A13 (Mus musculus) (UniProt Q62424); assay: inhibitors of HoxA13-DNA binding, primary screen, biochemical, fluorescence polarization, labeled oligonucleotide (AID 1185); details: 15 min, higher = more signal, called active from +8 up or from −8 down
Chain of Homeobox protein Hox-A13 (Mus musculus) (Q62424 whole entry, looked up): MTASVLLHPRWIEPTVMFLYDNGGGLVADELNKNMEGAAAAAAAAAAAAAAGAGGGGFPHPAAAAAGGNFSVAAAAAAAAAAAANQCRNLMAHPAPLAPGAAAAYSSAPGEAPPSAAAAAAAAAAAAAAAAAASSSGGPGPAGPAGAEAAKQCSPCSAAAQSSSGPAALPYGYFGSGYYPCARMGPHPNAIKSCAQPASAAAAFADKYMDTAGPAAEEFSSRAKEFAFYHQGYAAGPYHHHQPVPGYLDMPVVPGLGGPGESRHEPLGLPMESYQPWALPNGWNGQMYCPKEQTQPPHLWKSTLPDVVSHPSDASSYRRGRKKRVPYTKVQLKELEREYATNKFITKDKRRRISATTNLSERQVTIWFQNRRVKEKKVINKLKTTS

[15] = inhibitors of hydroxyurea-induced Chk1 phosphorylation, primary screen, imaging, HeLa, phospho-Chk1 antibody, percent positive cells (AID 1186); details: hydroxyurea-induced phospho-Chk1 immunofluorescence imaging, higher = more signal
[16] = inhibitors of hydroxyurea-induced Chk1 phosphorylation, primary screen, imaging, HeLa, phospho-Chk1 nuclear intensity (AID 1187); details: hydroxyurea-induced phospho-Chk1 immunofluorescence imaging, higher = more signal

Structure (SMILES) | z-score [1] | z-score [2] | z-score [3] | composite z-score [4] | z-score [5] | z-score [6] | z-score [7] | z-score [8] | z-score [9] | composite z-score [10] | composite z-score [11] | composite z-score [12] | z-score [13] | z-score [14] | z-score [15] | z-score [16]
CN1C(=O)C2C(C1=O)C1C=C(CCCO)C2C(C2CC2)N1Cc1cccc(OC(F)(F)F)c1 (centres undefined) | -0.584 | -1.13 (inactive) | -0.551 (inactive) | -1.75 (inactive) | 0.559 (inactive) | 0.132 (inactive) | 0.492 (inactive) | -0.377 (inactive) | -0.615 | 0.0105 | 0.0292 (inactive) | 0.9 | -1.06 | -7.06 (inactive) | 0.0426 (inactive) | -0.0667 (inactive)
C=CCC(OC(C)=O)[C@@H]1[C@@H](N(Cc2cccc3ccccc23)C(=O)Cc2ccc(OC)cc2)c2cc(OCCCO)ccc2N1C(=O)c1ccc2ccccc2c1 (some centres undefined) | 0.74 | -1.57 (inactive) | 0.435 (inactive) | -0.775 (inactive) | -0.37 (inactive) | -0.958 (inactive) | 1.22 (inactive) | 0.56 (inactive) | 1.17 | -0.123 | -0.129 (inactive) | 0.174 | -2.64 | -2.33 (inactive) | -0.325 (inactive) | -0.0189 (inactive)
CN(C)CCCNC(=O)[C@@]1(C)c2ccccc2C(=O)N(Cc2ccc(OC(F)(F)F)cc2)[C@H]1c1ccc(CO)cc1 | -0.732 | -1.69 (inactive) | -1.18 (inactive) | -0.397 (inactive) | 0.236 (inactive) | -0.164 (inactive) | 0.967 (inactive) | -1.26 (inactive) | 0.415 | -0.156 | 0.784 (inactive) | 0.778 | -1.94 | -1.98 (inactive) | 0.395 (inactive) | 0.0436 (inactive)
NC(=O)N1C(=O)C2C(C1=O)C1C=C(CCCO)C2C(c2ccc(CN3CCCC3)cc2)N1Cc1cc2c(cc1Br)OCO2 (centres undefined) | -0.766 | -0.222 (inactive) | -1.29 (inactive) | 0.0032 (inactive) | 0.792 (inactive) | -0.572 (inactive) | -0.672 (inactive) | -0.299 (inactive) | -1.5 | 0.0251 | 0.224 (inactive) | -0.0073 | -0.459 | -4.36 (inactive) | 0.504 (inactive) | 0.519 (inactive)
CN1C(=O)C2C(C1=O)C1C=C(c3ccc(CO)cc3)C2C(C2CC2)N1C (centres undefined) | -0.849 | 0.385 (inactive) | -0.485 (inactive) | 0.918 (inactive) | -0.305 (inactive) | 0.358 (inactive) | -0.453 (inactive) | -0.335 (inactive) | -0.772 | -0.0611 | 0.017 (inactive) | 0.816 | -1.97 | -5.37 (inactive) | -0.287 (inactive) | -0.232 (inactive)
CC(=O)OCC1C2CC[C@H]3C(OCc4ccc(F)cc4C(F)(F)F)OC[C@]4(C)[C@H]3C2=C(CN4C(=O)OC(C)(C)C)[C@H](C)C1COC(C)=O (some centres undefined) | -1.11 | 1.69 (inactive) | -1.34 (inactive) | 0.182 (inactive) | 1.14 (inactive) | 1.93 (inactive) | -1.47 (inactive) | -0.748 (inactive) | -1.18 | 0.691 | -0.07 (inactive) | 0.653 | -1.22 | -3.13 (inactive) | 0.657 (inactive) | 0.833 (inactive)
COCCCNC(=O)[C@@]1(CCS(=O)(=O)c2ccccc2)COC(c2ccc(OCCCO)cc2)=N1 | -0.721 | -0.25 (inactive) | -0.849 (inactive) | -0.565 (inactive) | 0.19 (inactive) | -0.19 (inactive) | 0.199 (inactive) | 0.103 (inactive) | -0.508 | 0.218 | 1.85 (inactive) | -0.227 | 0.264 | -4.7 (inactive) | 0.103 (inactive) | 0.103 (inactive)
CN(C)C(=O)[C@@]1(Cc2ccccc2CN=[N+]=[N-])COC(c2ccc(OCCCO)cc2)=N1 | 1.01 | -4.86 (inactive) | -1.19 (inactive) | -0.311 (inactive) | -0.732 (inactive) | 3.73 (inactive) | 1.04 (inactive) | 1.58 (inactive) | 0.196 | 0.153 | 0.182 (inactive) | 0.62 | -2.08 | -5.02 (inactive) | -0.439 (inactive) | -0.521 (inactive)
C[C@]1(C(=O)O)c2ccccc2C(=O)N(Cc2cc(F)cc(C(F)(F)F)c2)[C@H]1c1ccc(CO)cc1 | 0.646 | -1.43 (inactive) | 0.449 (inactive) | -0.215 (inactive) | 1.01 (inactive) | -1.33 (inactive) | 0.434 (inactive) | -0.808 (inactive) | 1.4 | -0.167 | 0.342 (inactive) | 0.778 | 0.832 | -1.83 (inactive) | 0.117 (inactive) | 0.239 (inactive)
